Screening results: PubChem BioAssay, National Center for Advancing Translational Sciences (NCATS)
HEK293 cAMP cs = raises cAMP in parental HEK293 cells, TSHR agonist counter-screen. parental HEK293 CNG cAMP sensor, membrane potential fluorescence. Potency, µM (highest dose often 57.1 µM), inactives show at the highest dose activation, usual class: activators. AID 938. 73,000 tested, 2.5% active; note: % of control where 0% means no effect; nearly all actives have a fitted effect of over 55% in size
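Counterscreen for endogenous-receptor signalling: CNG-channel HEK 293 cells report cAMP rise by membrane depolarization. After 60 min dye equilibration with 100 uM RO 20-1724, compounds incubated 30 min before bottom-read fluorescence at 590 nm.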
ERK AVP inh = vasopressin-driven ERK pathway inhibition; HEK293-V1b, vasopressin-stimulated pERK AlphaScreen; Potency, µM (highest dose often 57.5 µM), without a hit: at the top dose activity, negative = inhibition, usual class: inhibitors; 72,000 tested, 0.99% active; AID 995; note: % is set by controls: 0 for no effect and ±100 for the full control effect; nearly all actives have a fitted effect of over 55% in size
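V1b-HEK293 cells; cpd 30 min 37C; 25 nM vasopressin 5 min; lyse 10 min; AlphaScreen beads 5 hr RT. Normalized to DMSO basal and 25 nM vasopressin; AC50 by Hill fit.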
Tau filament bind = binds recombinant human tau filaments. P10636. recombinant tau filaments, thioflavin S fluorescence, 15 h; filaments grown with octadecylsulfate alongside compound. Potency, µM (doses to about 57.1 µM), inactives show at the highest dose activity change, negative = inhibition. 71,000 tested, 2% active. AID 596;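 note: % is set by controls: 0 for no effect and ±100 for the full control effect; actives lower thioflavin S fluorescence by blocking filaments or displacing dye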
Target sequence (P10636 whole entry, looked up): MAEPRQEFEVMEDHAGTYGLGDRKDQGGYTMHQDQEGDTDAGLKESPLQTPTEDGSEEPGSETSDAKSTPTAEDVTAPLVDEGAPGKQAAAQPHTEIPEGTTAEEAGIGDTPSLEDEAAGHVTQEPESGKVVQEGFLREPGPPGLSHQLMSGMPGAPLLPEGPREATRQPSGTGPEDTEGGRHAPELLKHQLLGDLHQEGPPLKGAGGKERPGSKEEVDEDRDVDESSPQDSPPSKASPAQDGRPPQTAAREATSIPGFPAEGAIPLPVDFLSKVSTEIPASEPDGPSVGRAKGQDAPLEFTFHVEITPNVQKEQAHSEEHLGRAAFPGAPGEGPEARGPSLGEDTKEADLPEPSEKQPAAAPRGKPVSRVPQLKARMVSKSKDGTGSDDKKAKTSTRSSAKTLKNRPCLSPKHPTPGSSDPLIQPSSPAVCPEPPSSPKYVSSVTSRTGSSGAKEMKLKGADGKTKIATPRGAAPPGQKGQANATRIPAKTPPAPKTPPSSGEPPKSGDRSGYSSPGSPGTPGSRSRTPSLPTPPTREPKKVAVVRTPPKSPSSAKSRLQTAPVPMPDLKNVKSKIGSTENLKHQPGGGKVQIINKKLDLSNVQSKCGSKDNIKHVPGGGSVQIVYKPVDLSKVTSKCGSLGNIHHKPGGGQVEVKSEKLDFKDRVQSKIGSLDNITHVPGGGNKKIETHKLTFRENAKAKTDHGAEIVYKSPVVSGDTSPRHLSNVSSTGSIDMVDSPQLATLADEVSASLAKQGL
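Read-out: ThS fluorescence, 450 nm excitation/510 nm emission; lower signal marks blocked filament formation or displaced dye. Tau at 1 uM with 30 uM ODS, 10 uM ThS, 5 mM DTT, 100 mM NaCl, 10 mM HEPES pH 7.4; 15 h, 37 C.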
TSHR ag = agonists of human thyroid stimulating hormone receptor; 73,000 tested, 0.48% active; P16473; HEK293-CNG-TSHR cells (CNG channel as cAMP sensor), membrane potential dye, cAMP; AID 926; Potency, µM (series often up to 57.1 µM), inactives show at the top dose activation, actives largely listed as activators; active = well fitted activation curve with a large enough effect in the main read-out, with a control signal flat, not every such curve was filed as active; inconclusive = small, poorly fitted or top-dose-only effect, or a change in a side signal; inactive = no such curve, though single readings can be large or run the other way; % of control where 0% means no effect;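 note: the control signal comes from parental cells without the receptor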
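HEK 293 cells stably expressing TSHR and a modified CNG channel, with CNG-only parental cells as counterscreen, were preloaded 60 min at room temperature with membrane potential dye containing 100 uM RO 20-1724. Compound exposure was 30 min, and depolarization was read as fluorescence at 590 nm.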
Luciferase inh = firefly luciferase inhibition | 72,000 tested, 2.2% active | Potency, µM (series often up to 57.1 µM), inactives show at the top dose activity change, negative = inhibition, most hits filed as inhibitors | purified firefly luciferase, luminescence, 8 min; note: % is set by controls: 0 for no effect and ±100 for the full control effect; nearly all actives have a fitted effect of over 40% in size
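Titration-based qHTS; buffer 50 mM imidazole pH 7.2, 50 mM KCl, 7 mM MgCl2, 10 uM ATP, 0.01% Tween 20, 0.05% BSA; luciferase/luciferin detector mix added after compound; 8 min, ambient; luminescence.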
Bst PK mod = pyruvate kinase (B. stearothermophilus) modulation. purified pyruvate kinase, luminescence ATP production; ribose 5-phosphate activator present at AC10. Potency, µM. AID 361. 51,000 tested, 1.2% active; in the data active = potency below about 11 µM; inconclusive = mostly about 12 µM to 25 µM;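 the screen sought inhibitors and activators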;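 note: scaled between full activation by ribose 5 phosphate and full inhibition by luteolin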
* = called active by the depositor; i = inactive; ? = inconclusive; · = no result shown; [ ] = remark or other dose. This is a sample that favours compounds with a hit; in the whole collection about 7.2% have one here. Unless noted, calls come from the whole dose curve; as a rule, active = well fitted curve in the direction sought with a large enough effect; inconclusive = small, poorly fitted or top-dose-only effect, or another doubt; inactive = no such curve, though single readings can be large; an effect the other way counts as inactive or inconclusive. Potency is the fitted concentration of half-maximal effect.

SMILES	HEK293 cAMP cs	ERK AVP inh	Tau filament bind	TSHR ag	Luciferase inh	Bst PK mod
OCc1cn(-c2ccccc2)nc1-c1ccc2c(c1)OCCO2	-9%	25µM*	3%	-5%	-19%	·
NC(=O)c1ccccc1N/C=C/C(=O)c1ccccc1	6%	6%	-3%	-1%	3.2µM*	2.5*
Oc1c([C@H](Nc2ccccn2)c2ccccc2)ccc2cccnc12	9%[11.4 µM]	-11%[11.5 µM]	-14%[11.4 µM]	1%[11.4 µM]	2%[11.4 µM]	·
O=C(Nc1ccc2c(c1)OCO2)c1ccc(CN2CCOCC2)cc1	18%	?	16µM*	-2%	?	·
COc1cccc(Cn2c(=O)c(-c3cn(C)c4ccccc34)nc3cnc(OC)nc32)c1	16%	9%	3%	2%	1%[11.4 µM]	·
Cc1cc(Cl)cc(Cl)c1OCC(=O)NCc1ccco1	-3%[11.4 µM]	4%	4%[11.4 µM]	·	1%	·
C=C1C(=O)C=C2CN(C(=O)c3ccccc3)[C@@](Cc3ccc(F)cc3)(C(=O)OC)[C@@H]12	?	10µM*	-10%	?	·	·
O=S(=O)(c1ccc(F)c2ccccc12)N1CCCCC1	32µM*	25%	2%	?	1%	2.9*
Cc1cc(C)nc(SCC(=O)c2cc3ccccc3oc2=O)n1	7%	-26%	-18%	-3%	0%	>57
Clc1ccc(OCCn2ccnc2)c2ccccc12	9%	-17%	14%	-6%	1%	·
O=C(NCCCN1CCCCCC1)[C@@H](c1ccccc1)C1CCCCC1	16µM*	19%	?	?	3%	·
COc1ccc(N(C(=O)Cn2nnc3ccccc32)C(C(=O)NCc2ccco2)c2ccc(C)o2)cc1 (stereo not given)	27%	-21%	1%	25µM*	3%	>57
O=C(CSc1ncnc2c1oc1ccccc12)N1CCCc2ccccc21	32µM*	?	6%	?	3%	>57
CCN(CC)C(=O)Oc1ccc2c(=O)c(-c3ccc(OC)cc3)c(C)oc2c1	23%	32µM*	4%	30%	3%	>57
COc1ccc(Cn2nnnc2CN(Cc2cc3cc(C)ccc3[nH]c2=O)C2CCCC2)cc1	25µM*	-15%	-2%	?	0%	>57
O=C(Cn1cc2c(n1)CCCC2)N1CCCc2ccccc21	7%	-15%	20%	28%	-1%	·
CSCCC(N)C(=O)NC(CC(C)C)C(=O)NC(Cc1ccccc1)C(=O)O (stereo not given)	·	1%	·	·	·	·
COc1ccc(-c2csc(N(CC3CCCO3)C(=O)c3ccco3)n2)cc1 (stereo not given)	20µM*	24%	8%	?	3%	·
COc1ccc2nc3oc(C(=O)N4CCCCC4)cc3cc2c1	7%	8%	-16%	0%	13µM*	?
Cc1cccc(N2CCN(c3cc(C)nc4nnnn34)CC2C)c1 (stereo not given)	4%	10%	-84%	-1%	-1%	>57
COc1ccc(C(=O)N2CCN(C(=O)c3ccco3)CC2)cc1	21%	-1%	11%	·	2%	·
COC(=O)N1CCC2(CCCN(C(=O)Nc3cccc(C#N)c3)C2)CC1	13%	4%	2%	2%	1%[11.4 µM]	·
Cc1noc(C)c1-c1cc(N(C)C)ncn1	-10%	5%	-6%	2%	-2%[2.29 µM]	·
O=C(Oc1ccccc1)N1CCC2(CC1)CCN(c1ncccn1)CC2	27%	-21%	8%	0%	1%[11.4 µM]	·
Cc1cccc(-c2nnc(SCc3nc4ccccc4[nH]3)n2Cc2ccco2)c1	13µM*	-25%	0%	?	4%	>57
Cc1ccc(-c2cc(-c3cccc(F)c3)n[nH]2)c(O)c1	-6%	-13%	-27%	-11%	13µM*	11*
NNC(=O)Cc1cccnc1	6%[11.4 µM]	-15%[11.5 µM]	10%[11.4 µM]	-3%[11.4 µM]	-1%[11.4 µM]	·
Nc1nc(N2CCOCC2)nc2ccccc12	-15%	3%	2%	5%	-1%	·
COc1cccc(-c2nccc(NC3CCNCC3)n2)c1	4%	5%	-3%	2%	-2%[2.29 µM]	·
C=C(C)C(O)/C=C/c1ccc(OC)cc1 (stereo not given)	5%[11.4 µM]	28%[11.5 µM]	·	3%[11.4 µM]	·	·
